Screen size: about 220,000 compounds; about 2,100 (0.95%) were called active. The sample as a whole holds a higher share of actives than the screen did. A number with no mark means an inactive call.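 How the source made its calls: active means compounds that cut the binding signal by more than half at the single screening dose; inactive means the rest.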

A word on the inhibition: it is the relative decrease from the control value, in per cent.

Induced myeloid leukemia cell differentiation protein Mcl-1 (Homo sapiens), sequence (Q07820 whole entry, looked up): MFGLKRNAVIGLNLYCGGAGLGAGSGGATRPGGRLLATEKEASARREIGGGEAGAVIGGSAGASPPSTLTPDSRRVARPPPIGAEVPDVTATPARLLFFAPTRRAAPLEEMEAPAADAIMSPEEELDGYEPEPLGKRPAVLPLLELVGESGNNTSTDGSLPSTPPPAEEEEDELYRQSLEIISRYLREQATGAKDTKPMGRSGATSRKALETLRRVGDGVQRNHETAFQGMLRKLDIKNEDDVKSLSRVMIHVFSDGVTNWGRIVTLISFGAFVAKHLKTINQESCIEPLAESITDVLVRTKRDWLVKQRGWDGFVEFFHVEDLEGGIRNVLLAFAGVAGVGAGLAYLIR

This assay concerns the target Induced myeloid leukemia cell differentiation protein Mcl-1 (Homo sapiens) (UniProt Q07820). Nature of the assay: Mcl-1/Bid binding inhibitors, primary screen, biochemical, TR-FRET, 1536-well (AID 1021).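 Further: His-tagged Mcl-1 with europium anti-His antibody binding Bid BH3 peptide; 0% = Mcl-1 plus peptide wells and 100% = peptide-only wells.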 Particulars: TR-FRET Mcl-1/Bid-Dy647 peptide binding, at 21.7 µM, stronger effect = higher value. In general terms: In TR-FRET formats the signal depends on donor and acceptor labels being close together.
Turning to `CN1CCN(Cc2ccc(OC(F)(F)F)cc2)CC1`, the inhibition was 56.4% (active).

Consider `O=C1NC(=O)N(c2ccccc2)C(=O)/C1=C/c1ccc([N+](=O)[O-])s1`, for which the inhibition is -21.7%. On to `O=C(Cc1ccccc1[N+](=O)[O-])N1CCN(Cc2ccc3c(c2)OCO3)CC1`, for which the inhibition is -23.7%. With `CCOP(=O)(OCC)C(NC(=O)NC)C(N)=O` (stereo not given), the inhibition was -3.96%.

Regarding `O=c1c2ccccc2nc(/C=C/c2ccco2)n1-c1ccccc1O`, the inhibition was -66%. The value for `COc1ccc(-n2c(O)c(C(C)=Nc3ccc4c(c3)CCC4)c(=O)[nH]c2=O)cc1` was -2.41%; that for `CN1CCN(Cc2ccccc2C(F)(F)F)CC1` was -13%; that for `O=C1NC(=O)N(c2ccc(F)cc2)C(=O)/C1=C/c1ccc2c(c1)CCCN2Cc1ccccc1` was 74.2% (active). With `O=C(Cc1ccccc1)N1CCN(C2CCCCCC2)CC1`, the inhibition is 17%. The same measure for `O=C(c1cc2nc(-c3ccccc3)cc(-c3ccccc3)n2n1)N1CCC2(CC1)OCCO2`: 12.9%.

With `COc1ccccc1CN1CCN(C(=O)Cc2ccccc2)CC1`, the inhibition was 68% (active). The same measure for `CC1=C2C(=O)C3C(CC=C4CC(OC5OC(O)C(O)C(O)C5CO)CCC43C)C2CCC12OC1CC(C)CNC1C2C` (stereo not given): -4.26%. The same measure for `COc1ccc(C(=O)C2CCCN(Cc3ccc(C)s3)C2)cc1OC` (stereo not given): -15%; for `Cc1cccc(N2C(=O)NC(=O)/C(=C\c3cnn(-c4ccccc4)c3)C2=O)c1`: -15.1%; for `CC1CCCCN1Cc1cccnc1` (stereo not given): 49.3%.

`CNC(=O)O/N=C(\N)Cc1csc2ccc(Cl)cc12`: the inhibition was -11.9%. The same measure for `CCOc1ccc(CN(CCCl)CCCl)cc1C(=O)OC`: 63.2% (active); for `CC(=O)Cc1ccc(OC(C)C)cc1`: 29.9%; for `CCc1nnc(NS(=O)(=O)c2ccc(N=Cc3c(O)n(-c4ccccc4)c(=O)[nH]c3=O)cc2)s1`: -3.62%. The value for `O=C(O)COc1ccccc1/C=C1\C(=O)NC(=O)N(CCC2=CCCCC2)C1=O` was 2.6%.

The record behind these values is PubChem BioAssay AID1021 (Emory University Molecular Libraries Screening Center, 2008).
